These results are taken from article PMC7862700, “An all-to-all approach to the identification of sequence-specific readers for epigenetic DNA modifications on cytosine”.

Holding throughout (experiment): DAPPL (digital affinity profiling via proximity ligation, sequencing); 10 mM Tris-HCl pH 7.5, 50 mM NaCl, 1 mM DTT, 4% glycerol, room temperature, 30 min; GST-TFs on glutathione beads, 16-mer random dsDNA library, 0.1% formaldehyde crosslink after washing; high values mean tight binding
One experiment deals with T1, FLI1 (Homo sapiens, UniProt Q01543 1-452).
T1 sequence: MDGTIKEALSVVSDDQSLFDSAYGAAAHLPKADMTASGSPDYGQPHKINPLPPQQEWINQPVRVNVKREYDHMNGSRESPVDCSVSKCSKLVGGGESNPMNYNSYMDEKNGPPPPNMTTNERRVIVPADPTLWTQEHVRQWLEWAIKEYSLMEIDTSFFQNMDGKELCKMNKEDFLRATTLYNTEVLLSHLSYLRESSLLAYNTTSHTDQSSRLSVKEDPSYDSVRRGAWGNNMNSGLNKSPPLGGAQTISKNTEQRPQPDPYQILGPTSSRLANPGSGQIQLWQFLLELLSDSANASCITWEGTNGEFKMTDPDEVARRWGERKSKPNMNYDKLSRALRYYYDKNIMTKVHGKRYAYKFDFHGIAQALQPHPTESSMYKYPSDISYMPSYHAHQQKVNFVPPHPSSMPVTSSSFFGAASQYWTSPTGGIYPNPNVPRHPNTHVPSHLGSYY
To be noted: protein: recombinant; tags: N-terminal GST; dsDNA, one strand shown. The procedure, abridged: (§1)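 Sequencing on an Illumina NextSeq500 followed washing, crosslinking with 0.1% formaldehyde, proximity ligation (BsaI/T4 ligase, 1 h, 37 °C) and PCR amplification of pools that had been incubated for 30 min at room temperature with 200 nmole of a random double-stranded 16-mer DNA library in Tris/NaCl/DTT/glycerol buffer. Each pool held DNA-barcoded human transcription factors, expressed in yeast as GST fusions and captured on glutathione beads, plus a tag-only sample. Binding signal is a hexamer's read frequency for a factor divided by its frequency in the tag-only sample.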

A further experiment has as its target T2, ELK1 (Homo sapiens, UniProt P19419 1-428).
T2 sequence: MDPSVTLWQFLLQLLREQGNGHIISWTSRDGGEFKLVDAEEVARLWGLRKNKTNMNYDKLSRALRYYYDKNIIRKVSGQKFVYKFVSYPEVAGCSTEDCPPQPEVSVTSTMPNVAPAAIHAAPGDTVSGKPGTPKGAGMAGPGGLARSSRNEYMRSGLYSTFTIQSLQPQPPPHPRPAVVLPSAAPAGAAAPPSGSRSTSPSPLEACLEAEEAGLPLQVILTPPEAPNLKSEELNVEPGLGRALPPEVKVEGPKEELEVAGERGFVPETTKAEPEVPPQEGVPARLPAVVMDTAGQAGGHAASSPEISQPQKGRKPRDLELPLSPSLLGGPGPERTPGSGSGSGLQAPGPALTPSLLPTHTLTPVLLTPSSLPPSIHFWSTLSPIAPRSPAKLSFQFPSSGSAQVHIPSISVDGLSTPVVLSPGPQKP
Conditions: protein: recombinant; tags: N-terminal GST; dsDNA, one strand shown. The essentials: as §1

For another experiment, the target named is T3, GABPA (Homo sapiens, UniProt Q06546 1-454).
T3 sequence: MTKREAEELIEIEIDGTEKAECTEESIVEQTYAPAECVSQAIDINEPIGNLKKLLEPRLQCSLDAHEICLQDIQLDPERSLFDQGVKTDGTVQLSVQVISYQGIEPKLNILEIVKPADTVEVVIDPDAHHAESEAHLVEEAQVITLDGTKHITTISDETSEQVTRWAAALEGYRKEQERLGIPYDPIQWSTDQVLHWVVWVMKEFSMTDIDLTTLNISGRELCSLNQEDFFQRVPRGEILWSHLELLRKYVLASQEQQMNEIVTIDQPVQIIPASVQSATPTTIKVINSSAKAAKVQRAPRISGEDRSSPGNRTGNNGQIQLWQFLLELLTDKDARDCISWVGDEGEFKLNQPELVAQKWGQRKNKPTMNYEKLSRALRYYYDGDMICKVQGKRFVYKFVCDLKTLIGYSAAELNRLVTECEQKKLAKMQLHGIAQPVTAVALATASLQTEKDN
To be noted: protein: recombinant; tags: N-terminal GST; dsDNA, one strand shown. The essentials:
as §1

The target of a further experiment is T4, ERG (Homo sapiens, UniProt P11308 1-479).
T4 sequence: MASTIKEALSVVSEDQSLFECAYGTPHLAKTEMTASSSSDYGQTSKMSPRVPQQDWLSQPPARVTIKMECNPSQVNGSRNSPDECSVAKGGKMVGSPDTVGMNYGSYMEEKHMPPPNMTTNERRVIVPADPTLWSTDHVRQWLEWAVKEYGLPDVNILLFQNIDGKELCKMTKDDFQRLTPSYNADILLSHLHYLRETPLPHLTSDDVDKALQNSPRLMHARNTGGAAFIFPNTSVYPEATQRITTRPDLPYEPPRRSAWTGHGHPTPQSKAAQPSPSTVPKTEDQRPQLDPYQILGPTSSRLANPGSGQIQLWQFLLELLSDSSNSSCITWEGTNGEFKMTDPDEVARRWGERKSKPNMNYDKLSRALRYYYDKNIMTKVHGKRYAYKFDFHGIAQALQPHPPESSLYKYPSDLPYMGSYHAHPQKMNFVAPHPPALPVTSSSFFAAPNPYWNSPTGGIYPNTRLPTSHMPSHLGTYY
Conditions: protein: recombinant; tags: N-terminal GST; dsDNA, one strand shown. The procedure, abridged:
as §1

Another experiment has as its target ELF1 (Homo sapiens, UniProt P32519 1-619). To be noted: protein: recombinant; tags: N-terminal GST; dsDNA, one strand shown. The essentials:
as §1

For the next experiment, the target named is T5, EHF (Homo sapiens, UniProt Q9NZC4 1-300).
T5 sequence: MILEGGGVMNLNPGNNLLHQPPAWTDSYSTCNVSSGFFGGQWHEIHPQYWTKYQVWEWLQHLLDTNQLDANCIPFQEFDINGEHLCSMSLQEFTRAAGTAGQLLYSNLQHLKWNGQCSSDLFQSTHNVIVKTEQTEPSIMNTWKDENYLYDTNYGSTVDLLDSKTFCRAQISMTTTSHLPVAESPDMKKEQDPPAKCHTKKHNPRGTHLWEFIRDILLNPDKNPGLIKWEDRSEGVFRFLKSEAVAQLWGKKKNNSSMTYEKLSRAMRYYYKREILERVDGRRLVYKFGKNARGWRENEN
To be noted: protein: recombinant; tags: N-terminal GST; dsDNA, one strand shown. The procedure, abridged:
as §1

The target of a further experiment is SPI1 (Homo sapiens, UniProt P17947 1-270). Conditions: protein: recombinant; tags: N-terminal GST; dsDNA, one strand shown. The procedure, abridged: as §1
For a further experiment, the target named is SPIB (Homo sapiens, UniProt Q01892 1-262). To be noted: protein: recombinant; tags: N-terminal GST; dsDNA, one strand shown. The procedure, abridged:
as §1

Another experiment concerns the target T6, ELK3 (Homo sapiens, UniProt P41970 1-407).
T6 sequence: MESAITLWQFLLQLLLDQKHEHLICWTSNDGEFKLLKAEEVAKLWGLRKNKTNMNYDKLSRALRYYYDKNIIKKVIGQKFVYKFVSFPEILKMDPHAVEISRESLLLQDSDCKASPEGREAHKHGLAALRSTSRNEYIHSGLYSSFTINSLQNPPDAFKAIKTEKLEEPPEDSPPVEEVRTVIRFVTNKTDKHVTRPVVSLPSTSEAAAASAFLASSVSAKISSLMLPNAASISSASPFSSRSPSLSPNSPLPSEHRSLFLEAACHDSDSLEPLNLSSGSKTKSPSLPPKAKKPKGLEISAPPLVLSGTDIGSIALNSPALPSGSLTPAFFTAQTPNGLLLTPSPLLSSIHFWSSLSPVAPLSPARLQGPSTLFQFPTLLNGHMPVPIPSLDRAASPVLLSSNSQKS
Conditions: protein: recombinant; tags: N-terminal GST; dsDNA, one strand shown. The procedure, abridged: as §1

A further experiment deals with T7, FEV (Homo sapiens, UniProt Q99581 1-238).
T7 sequence: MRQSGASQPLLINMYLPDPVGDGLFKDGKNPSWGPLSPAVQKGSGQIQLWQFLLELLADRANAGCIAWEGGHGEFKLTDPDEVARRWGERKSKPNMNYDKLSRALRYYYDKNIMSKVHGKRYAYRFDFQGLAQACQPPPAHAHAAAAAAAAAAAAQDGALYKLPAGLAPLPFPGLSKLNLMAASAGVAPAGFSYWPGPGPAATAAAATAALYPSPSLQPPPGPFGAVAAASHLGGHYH
To be noted: protein: recombinant; tags: N-terminal GST; dsDNA, one strand shown. The procedure, abridged: as §1

A further experiment addresses ETV5 (Homo sapiens, UniProt P41161 1-510). Conditions: protein: recombinant; tags: N-terminal GST; dsDNA, one strand shown. The procedure, abridged:
as §1

In the next experiment the target is HSF1 (Homo sapiens, UniProt Q00613 1-529). To be noted: protein: recombinant; tags: N-terminal GST; chain copies: 3; dsDNA, one strand shown. The procedure, abridged:
as §1

A further experiment addresses T8, SPIC (Homo sapiens, UniProt Q8N5J4 1-248).
T8 sequence: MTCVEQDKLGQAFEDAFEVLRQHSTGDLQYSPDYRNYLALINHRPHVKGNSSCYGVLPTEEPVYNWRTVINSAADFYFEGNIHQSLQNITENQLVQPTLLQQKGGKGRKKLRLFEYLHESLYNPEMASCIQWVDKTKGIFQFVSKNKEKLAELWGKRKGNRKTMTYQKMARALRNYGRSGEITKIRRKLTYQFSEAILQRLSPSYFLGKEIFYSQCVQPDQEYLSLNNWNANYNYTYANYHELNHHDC
To be noted: protein: recombinant; tags: N-terminal GST; dsDNA, one strand shown. The essentials:
as §1

In another experiment the target is ELF4 (Homo sapiens, UniProt Q99607 1-663). Conditions: protein: recombinant; tags: N-terminal GST; dsDNA, one strand shown. The essentials: as §1
Another experiment concerns the target T9, ELK4 (Homo sapiens, UniProt P28324-2 1-405).
T9 sequence: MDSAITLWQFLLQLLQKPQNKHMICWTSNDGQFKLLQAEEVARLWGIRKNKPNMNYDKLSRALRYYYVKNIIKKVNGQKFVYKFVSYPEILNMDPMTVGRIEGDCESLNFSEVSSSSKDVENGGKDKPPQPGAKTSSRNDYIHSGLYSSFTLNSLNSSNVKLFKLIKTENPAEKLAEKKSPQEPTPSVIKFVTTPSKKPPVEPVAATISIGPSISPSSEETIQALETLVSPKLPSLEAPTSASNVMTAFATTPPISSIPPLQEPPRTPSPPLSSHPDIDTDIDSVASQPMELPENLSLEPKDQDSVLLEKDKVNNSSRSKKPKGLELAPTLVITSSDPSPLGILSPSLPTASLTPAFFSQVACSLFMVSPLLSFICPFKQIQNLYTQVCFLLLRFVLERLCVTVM
Conditions: protein: recombinant; tags: N-terminal GST; dsDNA, one strand shown. The procedure, abridged: as §1

For the next experiment, the target named is T10, ETV2 (Homo sapiens, UniProt O00321 1-342).
T10 sequence: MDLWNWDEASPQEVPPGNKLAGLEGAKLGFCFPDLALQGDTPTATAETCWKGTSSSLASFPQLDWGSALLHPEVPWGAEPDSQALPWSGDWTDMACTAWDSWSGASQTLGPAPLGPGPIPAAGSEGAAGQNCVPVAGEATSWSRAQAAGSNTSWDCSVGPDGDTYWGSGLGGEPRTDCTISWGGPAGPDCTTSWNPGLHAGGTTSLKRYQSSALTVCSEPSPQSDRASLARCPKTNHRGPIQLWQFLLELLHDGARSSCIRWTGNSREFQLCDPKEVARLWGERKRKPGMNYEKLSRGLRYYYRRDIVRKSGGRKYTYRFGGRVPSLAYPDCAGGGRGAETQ
Conditions: protein: recombinant; tags: N-terminal GST; dsDNA, one strand shown. The procedure, abridged:
as §1

Another experiment concerns the target T11, ELF3 (Homo sapiens, UniProt P78545 1-371).
T11 sequence: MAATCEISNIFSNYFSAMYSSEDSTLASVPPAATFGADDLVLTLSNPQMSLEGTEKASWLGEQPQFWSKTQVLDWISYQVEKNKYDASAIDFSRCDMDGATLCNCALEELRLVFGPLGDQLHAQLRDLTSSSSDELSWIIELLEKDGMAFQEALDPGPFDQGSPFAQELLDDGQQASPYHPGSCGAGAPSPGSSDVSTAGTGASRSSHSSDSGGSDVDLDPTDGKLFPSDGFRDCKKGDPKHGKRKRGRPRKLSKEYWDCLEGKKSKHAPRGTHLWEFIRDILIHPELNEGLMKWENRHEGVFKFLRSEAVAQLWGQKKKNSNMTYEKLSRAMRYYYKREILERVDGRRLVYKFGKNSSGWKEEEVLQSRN
To be noted: protein: recombinant; tags: N-terminal GST; dsDNA, one strand shown. The essentials: as §1

The next experiment deals with CRX (Homo sapiens, UniProt O43186 1-299). To be noted: protein: recombinant; tags: N-terminal GST; dsDNA, one strand shown. The essentials:
as §1

Chain of ETV5 (P41161 whole entry): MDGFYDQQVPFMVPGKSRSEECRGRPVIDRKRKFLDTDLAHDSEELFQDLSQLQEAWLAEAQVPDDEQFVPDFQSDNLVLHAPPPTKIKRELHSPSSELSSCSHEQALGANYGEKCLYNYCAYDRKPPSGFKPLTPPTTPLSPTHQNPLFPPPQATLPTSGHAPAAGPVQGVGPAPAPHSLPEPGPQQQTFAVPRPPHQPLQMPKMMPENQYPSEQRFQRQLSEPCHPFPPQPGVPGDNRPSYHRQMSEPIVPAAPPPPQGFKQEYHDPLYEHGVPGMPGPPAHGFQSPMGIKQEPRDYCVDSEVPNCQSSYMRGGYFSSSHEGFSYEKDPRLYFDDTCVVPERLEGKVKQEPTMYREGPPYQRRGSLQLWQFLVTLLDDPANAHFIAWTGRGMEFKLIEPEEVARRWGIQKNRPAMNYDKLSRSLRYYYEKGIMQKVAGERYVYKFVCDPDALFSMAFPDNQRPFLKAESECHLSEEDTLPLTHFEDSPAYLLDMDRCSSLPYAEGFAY
Chain of CRX (O43186 whole entry): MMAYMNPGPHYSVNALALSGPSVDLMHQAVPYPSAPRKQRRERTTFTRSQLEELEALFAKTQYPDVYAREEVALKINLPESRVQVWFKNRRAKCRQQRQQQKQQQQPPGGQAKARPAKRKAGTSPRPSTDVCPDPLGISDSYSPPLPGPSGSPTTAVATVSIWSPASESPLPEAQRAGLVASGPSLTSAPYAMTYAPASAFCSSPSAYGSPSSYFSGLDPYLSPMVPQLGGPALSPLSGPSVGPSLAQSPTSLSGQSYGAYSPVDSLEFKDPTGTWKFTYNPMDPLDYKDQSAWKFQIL
Chain of ELF1 (P32519 whole entry): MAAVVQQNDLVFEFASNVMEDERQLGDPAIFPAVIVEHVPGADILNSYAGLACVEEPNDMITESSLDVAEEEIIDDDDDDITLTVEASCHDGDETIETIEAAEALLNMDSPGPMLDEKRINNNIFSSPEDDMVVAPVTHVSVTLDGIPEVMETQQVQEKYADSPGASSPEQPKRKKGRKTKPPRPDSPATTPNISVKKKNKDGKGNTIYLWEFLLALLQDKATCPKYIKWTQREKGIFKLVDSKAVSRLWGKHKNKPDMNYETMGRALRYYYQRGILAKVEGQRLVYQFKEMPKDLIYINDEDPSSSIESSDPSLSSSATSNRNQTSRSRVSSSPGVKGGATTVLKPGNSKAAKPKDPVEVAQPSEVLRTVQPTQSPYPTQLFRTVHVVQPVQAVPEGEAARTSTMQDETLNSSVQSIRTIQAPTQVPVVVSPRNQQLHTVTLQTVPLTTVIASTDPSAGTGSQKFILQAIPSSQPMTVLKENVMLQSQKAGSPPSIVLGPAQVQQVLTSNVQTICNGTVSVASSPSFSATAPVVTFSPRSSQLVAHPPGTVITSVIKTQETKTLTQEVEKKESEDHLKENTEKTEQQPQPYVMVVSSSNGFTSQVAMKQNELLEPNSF
Chain of ELF4 (Q99607 whole entry): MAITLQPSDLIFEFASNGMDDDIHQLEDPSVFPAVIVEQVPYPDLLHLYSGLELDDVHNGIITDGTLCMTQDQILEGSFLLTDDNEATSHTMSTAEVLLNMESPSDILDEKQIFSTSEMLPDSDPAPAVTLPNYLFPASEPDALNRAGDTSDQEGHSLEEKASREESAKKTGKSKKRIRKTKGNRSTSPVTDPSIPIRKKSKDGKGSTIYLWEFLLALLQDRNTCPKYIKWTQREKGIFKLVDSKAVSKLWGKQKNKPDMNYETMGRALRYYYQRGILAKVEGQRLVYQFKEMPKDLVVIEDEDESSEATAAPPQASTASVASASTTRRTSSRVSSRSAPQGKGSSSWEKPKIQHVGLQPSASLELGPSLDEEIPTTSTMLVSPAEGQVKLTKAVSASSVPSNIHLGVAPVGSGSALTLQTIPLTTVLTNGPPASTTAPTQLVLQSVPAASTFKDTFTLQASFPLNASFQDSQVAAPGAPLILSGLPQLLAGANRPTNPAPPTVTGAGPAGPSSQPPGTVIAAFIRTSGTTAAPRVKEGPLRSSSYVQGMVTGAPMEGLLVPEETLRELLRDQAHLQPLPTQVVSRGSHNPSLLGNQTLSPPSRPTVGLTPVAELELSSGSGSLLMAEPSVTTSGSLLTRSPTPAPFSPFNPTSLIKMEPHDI
Chain of SPIB (Q01892 whole entry): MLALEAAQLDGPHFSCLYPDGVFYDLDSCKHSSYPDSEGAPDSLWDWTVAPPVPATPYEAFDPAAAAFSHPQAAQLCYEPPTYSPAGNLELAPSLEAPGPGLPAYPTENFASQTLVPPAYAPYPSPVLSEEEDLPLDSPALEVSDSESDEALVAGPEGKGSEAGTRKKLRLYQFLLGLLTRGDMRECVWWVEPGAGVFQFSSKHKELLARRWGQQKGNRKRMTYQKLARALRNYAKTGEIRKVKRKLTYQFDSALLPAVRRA
Chain of HSF1 (Q00613 whole entry): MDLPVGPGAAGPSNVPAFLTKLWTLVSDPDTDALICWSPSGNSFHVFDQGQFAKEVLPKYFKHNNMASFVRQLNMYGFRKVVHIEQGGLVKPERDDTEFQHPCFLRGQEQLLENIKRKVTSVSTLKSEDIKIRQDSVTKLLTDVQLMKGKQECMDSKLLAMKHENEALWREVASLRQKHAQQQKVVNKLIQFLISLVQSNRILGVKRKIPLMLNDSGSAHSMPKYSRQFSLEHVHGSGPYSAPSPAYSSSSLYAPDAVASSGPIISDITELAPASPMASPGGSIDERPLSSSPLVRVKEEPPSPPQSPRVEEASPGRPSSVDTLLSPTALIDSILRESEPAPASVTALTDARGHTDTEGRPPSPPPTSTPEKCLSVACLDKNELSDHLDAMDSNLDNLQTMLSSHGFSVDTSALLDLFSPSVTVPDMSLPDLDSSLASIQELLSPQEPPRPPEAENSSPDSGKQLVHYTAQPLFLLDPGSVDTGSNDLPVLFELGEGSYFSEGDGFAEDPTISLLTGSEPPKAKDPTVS

For the sequence AGTTAA, the binding signal with FLI1 is 1.02 fold enrichment (6-mer frequency, TF over GST control); with ELK1, 1.09 fold enrichment (6-mer frequency, TF over GST control); with GABPA, 1.05 fold enrichment (6-mer frequency, TF over GST control); with ERG, 1.12 fold enrichment (6-mer frequency, TF over GST control); with ELF1, 1.01 fold enrichment (6-mer frequency, TF over GST control); in the experiment with EHF it was 1.08 fold enrichment (6-mer frequency, TF over GST control). Further, the binding signal in the experiment with SPI1 is 1.13 fold enrichment (6-mer frequency, TF over GST control); with SPIB it was 1.08 fold enrichment (6-mer frequency, TF over GST control); in the experiment with ELK3, 1.04 fold enrichment (6-mer frequency, TF over GST control); with FEV it was 1.05 fold enrichment (6-mer frequency, TF over GST control); with ETV5, 1.1 fold enrichment (6-mer frequency, TF over GST control); in the experiment with HSF1 it was 1.15 fold enrichment (6-mer frequency, TF over GST control). Further, the binding signal with SPIC is 1.05 fold enrichment (6-mer frequency, TF over GST control); with ELF4, 1.15 fold enrichment (6-mer frequency, TF over GST control); with ELK4, 1.15 fold enrichment (6-mer frequency, TF over GST control); in the experiment with ETV2, 1.2 fold enrichment (6-mer frequency, TF over GST control); with ELF3, 1.09 fold enrichment (6-mer frequency, TF over GST control); in the experiment with CRX, 1.51 fold enrichment (6-mer frequency, TF over GST control).
